Inhibition data for 105 molecules are collected here from PubChem BioAssay AID1259343 (VanderVen Lab, College of Veterinary Medicine, Cornell …, 2017).

As a reminder, the inhibition is the drop in the measured response relative to a control, in per cent.

The campaign covered roughly 6,200 compounds. About 2,900 (47%) were called active. The set was probably picked from earlier hits. The list shows a part of the results. Values without a mark were called inactive. Cut-off read from the data, not from the text of the source: active = inhibition above about 50%; inactive = the rest.

The nature of the experiment: Mycobacterium tuberculosis growth inhibition, primary screen (AID 1259343). The settings on record: inhibition: at 10 µM, hits give high values; outcome: 10 uM.
With `Brc1ccccc1OCc1cnn(-c2ccccc2)n1`, the inhibition is 21.9%.

In the case of `C=CCNC(=O)N(Cc1ccccn1)c1ccc(Oc2cccc(F)c2)nc1`, the inhibition is 39.1%.

As for `S=c1[nH]nc(-c2ccc(Br)cc2)o1`, the inhibition is 80.5% (active).

For `CCc1cc(=O)[nH]c(-n2nc(C)cc2NC(=O)c2cc(=O)c3ccccc3o2)n1`, the inhibition was 34.9%.

For `COc1cc(C(=O)Nc2cc(C)cc(C)c2)cc(Cl)c1O`, the inhibition is -11.6%.

For the molecule `O=S(=O)(Oc1ccc2ccccc2c1Cl)N1CCCCC1`, the inhibition was 0.9%.

`CCOC(=O)c1cc(-c2ccccc2)sc1NC(=O)CC(=O)OC`: the inhibition is 81% (active).

For the molecule `CCCc1c(C(=O)O)c(C2CC2)nn1-c1ccc(OC)cc1`, the inhibition was 17.7%.

As for `CN1CC(C(=O)Nc2ccc3nc(C4CC4)oc3c2)CC1=O` (stereo not given), the inhibition is -6.81%.

Take `O=S(=O)(Nc1nc2ccccc2nc1Nc1ccc2c(c1)OCO2)c1cccc2nsnc12`: the inhibition is -10.2%.

In the case of `Cc1nc2c(-c3ccccc3)c[nH]n2c(=O)c1C`, the inhibition was 23.2%.

For the molecule `COc1coc(CN2CCCC(CCc3ccccc3C)C2)cc1=O` (stereo not given), the inhibition was 33.7%.

Turning to `c1csc(Cn2nnnc2Sc2ncnc3sccc23)c1`, the inhibition was -23.8%.

In the case of `O=C(O)c1cc(F)ccc1NS(=O)(=O)c1ccc(Cl)cc1`, the inhibition was 70% (active).

Regarding `COc1cccc(CC2(CO)CCCN(C(=O)CCCc3ccc(Cl)cc3)C2)c1` (stereo not given), the inhibition is 20.4%.

As to `Cc1cccc(C)c1-n1nnnc1SC(C)C(=O)NC(=O)NC1CCCCC1` (stereo not given), the inhibition is 81.5% (active).

Turning to `CCN=c1scc(C)n1N=Cc1ccc(Br)cc1`, the inhibition was 10.9%.

As for `CCCOc1ccc(C=C2SC(=S)NC2=O)cc1`, the inhibition is 86.5% (active).

For the molecule `COc1ccc(-c2c(C)noc2-c2ccc(OC)cc2O)cc1`, the inhibition is 16.2%.

Regarding `CCc1ccc(NC(=O)COc2ccc(Br)cn2)cc1`, the inhibition was -1.65%.

In the case of `O=C(O)COc1c(I)cc(Cl)c2cccnc12`, the inhibition was 94.3% (active).

Take `Brc1ccc2c(c1)C1CC(c3cccs3)=NN1C(c1cccnc1)O2` (stereo not given): the inhibition was 97.9% (active).

As for `Clc1ccc(Cl)c(SCCc2ccccn2)c1`, the inhibition is 73.3% (active).

Consider `N#CC(C(=O)C1COc2ccccc2O1)c1nc2ccccc2s1` (stereo not given), for which the inhibition was 19%.

As for `Cc1cc(=O)[nH]c(-n2nc(C)cc2NC(=O)c2cccc([N+](=O)[O-])c2)n1`, the inhibition was 100% (active).

For the molecule `CC(NC(=O)c1ccc(Cl)o1)c1ccc(C(F)(F)F)cc1` (stereo not given), the inhibition was 85.3% (active).

Consider `CC(Oc1ccc2cc(Br)ccc2c1)C(=O)NC(N)=O` (stereo not given), for which the inhibition is 80.7% (active).

As to `Cc1noc(-c2ccc(C(=O)NCCC(C)C)cc2)n1`, the inhibition was -1.14%.

`Cc1sc2ncnc(N(C)Cc3nc(C4CC4)no3)c2c1C`: the inhibition was -15.9%.

For `O=C(Cc1ccsc1)NCC12CC3CC(CC(C3)C1)C2`, the inhibition is 75.4% (active).

Take `COCCCn1c(-c2ccccc2)nc2oc3cc(OC)ccc3c(=O)c2c1=O`: the inhibition was -18.5%.

Turning to `CCCC1=NN(C(C)=O)C(C(=O)NCCCN2CCCCC2C)O1` (stereo not given), the inhibition was -9.23%.

On to `Clc1ccc(Cn2ncc3c(Nc4ccc(Cl)cc4)ncnc32)cc1`, for which the inhibition is 9.84%.

In the case of `O=[N+]([O-])c1ccc(NN=C2CCCCCCC2)cc1`, the inhibition was 88.4% (active).

Turning to `CCN(CC)c1ccc(N2C(=O)CNC2=S)cc1`, the inhibition is 54.3% (active).

As to `C1CCC(C(CC2CCCCN2)C2CCCCC2)CC1` (stereo not given), the inhibition was 55.1% (active).

For the molecule `CC(C)c1ccc(-c2csc3ncn(-n4cccc4)c(=O)c23)cc1`, the inhibition was 12.8%.

In the case of `Cc1nc(SCc2nc3ccccc3o2)c2ccccc2n1`, the inhibition is 51.7% (active).

Take `Cc1cnc(C)c(N2CCN(Cc3cc(C#CCO)cs3)CC2)n1`: the inhibition was 39%.

Turning to `O=C(OCc1cc2c(cc1Br)OCO2)c1cccc(O)c1`, the inhibition was -12.8%.

With `CCOc1ccc(NC(=O)c2ccc(Cl)o2)cc1`, the inhibition was 17%.

For the molecule `O=C(c1cc(Br)c[nH]1)N1CCC(Nc2ccc(F)cc2)CC1`, the inhibition was 1.55%.

Turning to `Oc1ccc2ccccc2c1C=NNc1nnc(-c2ncc[nH]2)c2ccccc12`, the inhibition is 99% (active).

On to `Clc1ccccc1C1CCN(Cc2nc(-c3cccs3)no2)C1` (stereo not given), for which the inhibition is 96.1% (active).

For the molecule `Fc1ccc(NN=C2c3ccccc3-c3ccccc32)cc1`, the inhibition was 44.1%.

Consider `COCC(=O)Nc1ccc(Oc2cccc(C)c2)cc1`, for which the inhibition is 76.6% (active).

As to `CCCc1cc(=O)[nH]c(-n2nc(C)cc2NC(=O)c2cc(OC)cc(OC)c2)n1`, the inhibition was -22.1%.

As to `O=S(=O)(Nc1cc(Cl)ccc1-n1cncn1)c1ccc(F)cc1`, the inhibition was 66% (active).

As to `CC(Nc1nc(-c2cccs2)nc2ccccc12)C1CCCO1` (stereo not given), the inhibition was -41.2%.

In the case of `O=C1c2ccc([N+](=O)[O-])cc2C(=O)N1CNc1ccc2c(c1)oc1ccccc12`, the inhibition was 86.3% (active).

`CC(=NNC(=O)NC1CCCCC1)c1ccco1`: the inhibition was -56.6%.

`O=C(O[C@@H]1Cc2c(O)cc(O)cc2O[C@@H]1c1ccc(O)c(O)c1)c1cc(O)c(O)c(O)c1`: the inhibition is 78.4% (active).

Regarding `CC(=NNC(=O)c1cc(-c2ccc(Cl)s2)[nH]n1)c1ccccc1O`, the inhibition was 40.9%.

Take `COc1ccccc1C(C)(C)C(=O)n1nc(C(F)(F)F)nc1N`: the inhibition was 7.93%.

For the molecule `Cc1c(NC(=S)NCc2ccccn2)c(=O)n(-c2ccccc2)n1C`, the inhibition is 92.7% (active).

As to `Cc1ccc(NC(=O)NC2CCC(C)CC2)cc1-n1cnnn1` (stereo not given), the inhibition was -21.7%.

With `CCc1ccccc1NS(=O)(=O)c1cc(Cl)cnc1N`, the inhibition is 1.41%.

For `Cc1ccc(Cc2nc(N3CCNCC3)c3c(C)nn(-c4ccccc4)c3n2)cc1`, the inhibition was 92.7% (active).

`COc1ccc(/C=C/C(=O)NNC(=O)COc2ccc(C)cc2)cc1`: the inhibition was 95.6% (active).

Regarding `CCCCc1nnc(NC(=O)C2Cc3ccccc3S2)s1` (stereo not given), the inhibition is 54.4% (active).

On to `CCc1cc(=O)[nH]c(-n2nc(C)cc2NC(=O)c2cccc(C)c2)n1`, for which the inhibition was 101% (active).

With `CC1CCC(NC(=O)c2ccc(Br)o2)CC1` (stereo not given), the inhibition is 25.1%.

For the molecule `Cc1cc(C)cc(NC(=O)c2ncn(-c3ccccc3C)n2)c1`, the inhibition is 77.4% (active).

Take `CC1C/C(=C\c2cccnc2)C(=O)/C(=C/c2cccnc2)C1` (stereo not given): the inhibition was 63% (active).

For the molecule `COC(=O)c1ccc(CSc2n[nH]c(=S)s2)o1`, the inhibition entry was “inactive”.

Turning to `Cc1sc(NC(=O)CC(C)(C)CC(=O)Nc2sc(C)c(C)c2C(=O)O)c(C(=O)O)c1C`, the inhibition is 29.4%.

Regarding `O=S(=O)(Nc1ccc(Br)cc1)c1ccc(Br)s1`, the inhibition is 96.8% (active).

For the molecule `CCCS(=O)(=O)N1CC=C(c2c[nH]c3cc(F)ccc23)CC1`, the inhibition is 88.2% (active).

On to `C(=Nn1c(-c2ccc3c(c2)OCCO3)csc1=NCCc1ccccc1)c1ccccn1`, for which the inhibition is 30.9%.

`Clc1ccc(-c2noc(CN3CCCN(c4ncccn4)CC3)n2)cc1`: the inhibition is 77.6% (active).

`COc1cccc(CNC(=O)c2ccc(-c3ccc(F)cc3)s2)c1`: the inhibition entry was “inactive”.

Turning to `Cn1cc(Br)cc1C(=O)Nc1cc2c(cc1Cl)OCO2`, the inhibition was 88.7% (active).

For the molecule `COC(=O)CCc1c(C)nn(-c2nc(C)c(C)c(=O)[nH]2)c1C`, the inhibition was 101% (active).

Turning to `COc1cccc(-c2ccccc2NC(=O)C2CCN(Cc3cnc(C)nc3)CC2)c1`, the inhibition was 33%.

With `Cc1cc(C(F)(F)F)c2c(n1)sc1c(O)cc(=O)[nH]c12`, the inhibition is 27.2%.

As to `COC(=O)c1ccc(-c2noc(CN(C)Cc3cccc(-n4cccn4)c3)n2)cc1`, the inhibition was 50.6% (active).

Take `Cc1nc2scc(-c3cccs3)c2c(=S)[nH]1`: the inhibition was 85.4% (active).

Consider `Nc1nc(Cl)cc(N2CCN(Cc3ccc4c(c3)OCCO4)CC2)n1`, for which the inhibition is 6.34%.

For the molecule `CCCN1CCCc2cc(CCNS(=O)(=O)Cc3cccc(C)c3)ccc21`, the inhibition is 31.9%.

Take `COc1ccc(NC(=S)Nc2ccc3cn[nH]c3c2)cc1`: the inhibition was 68.9% (active).

For the molecule `O=[N+]([O-])c1ccc2[nH]c(O)c(N=Nc3cccc(C(F)(F)F)c3)c2c1`, the inhibition is -6.56%.

As to `CC1CC1c1ccc(CCC(=O)Nc2ccccn2)o1` (stereo not given), the inhibition was 48.8%.

As to `CCC(CC)c1nnc(NC(=O)c2cc(C)cc(C)c2)s1`, the inhibition was 51.2% (active).

For `COc1ccc(CCC(=O)NNc2cccc(Cl)c2)cc1Br`, the inhibition is 98.9% (active).

Turning to `O=S(=O)(NC1CCN(C2CC2)CC1)c1cc(Cl)cc(Cl)c1`, the inhibition was 4.16%.

As to `CCCCN(C)C(=O)c1cc(-c2ccc(C)s2)[nH]n1`, the inhibition was 25.6%.

Turning to `CC1CN(C(=O)CN2CCc3sccc3C2c2cccc(F)c2)CCN1C(=O)Nc1ccc([N+](=O)[O-])cc1` (stereo not given), the inhibition is -36.2%.

Turning to `CCCCc1ccc(N=Cc2c(C)c(C#N)c(=O)n(CCCC)c2O)cc1`, the inhibition was 4.37%.

Consider `COc1ccc(NC(=O)C(C)n2cccn2)cc1Cl` (stereo not given), for which the inhibition is 8.88%.

As for `Ic1ccc(OCCN2CCc3ccccc3C2)cc1`, the inhibition is 46.5%.

Consider `S=c1[nH]nc(COc2ccccc2Cl)o1`, for which the inhibition is -28.9%.

`O=C(O)/C=C/C=C/c1ccccc1`: the inhibition was 38.2%.

As to `CC1NC(=S)N(CCc2nc(C(C)(C)C)cs2)C1=O` (stereo not given), the inhibition is 12.2%.

In the case of `CCCSc1nnnn1-c1ccc(O)cc1`, the inhibition is 55% (active).

Regarding `COc1cc(CNCCO)cc(Cl)c1OCc1ccc(Cl)cc1Cl`, the inhibition is 83% (active).

As for `CC(NC(=O)NCCc1ccc(F)cc1)c1ccccc1Br` (stereo not given), the inhibition is 31.6%.

`Nc1ccc(Cl)c(-c2nc3ccccc3o2)c1`: the inhibition was -33.1%.

As to `O=C(NCCCCCC(=O)N1CCC(c2ccccc2)CC1)OCc1ccccc1`, the inhibition is 70.8% (active).

On to `CCCc1ccc(C(O)c2ncc(-c3ccccc3)[nH]2)cc1` (stereo not given), for which the inhibition is 36.8%.

As to `O=C(Cc1ccccc1O)N1CCc2cc(Br)ccc21`, the inhibition is 23.1%.

Take `O=C(Nc1ccc(N2CCC(NCCC3=CCCCC3)CC2)cc1)c1ccc2c(c1)OCO2`: the inhibition was 47%.

`COc1ccc(N(CC(F)(F)F)C(=O)CCl)cc1`: the inhibition was 84.1% (active).

Regarding `CCC(C)(C)C1CCC2(CC1)NCCc1c2[nH]c2ccccc12` (stereo not given), the inhibition was 0.19%.

For `CC(C)CCOc1ccc(C=C(C#N)C#N)cc1`, the inhibition is 51.5% (active).

As to `CC(C)c1cc(=O)[nH]c(-n2nc(-c3cccs3)cc2NC(=O)c2cc3ccccc3o2)n1`, the inhibition is 100% (active).
